Laboratory results published in PubChem BioAssay (EPA / NIEHS).
Records with an inconclusive call do not appear. Calls of active or inactive are those of the source. The calls were made as follows, unless noted: active = hit-call score of the fitted dose curve at least 0.9, where 1 is the maximum; inactive = score below 0.9.

What was measured:
[1] = target: Peroxisome proliferator-activated receptor gamma (Homo sapiens) (UniProt P37231); test: OT_PPARg_PPARgSRC1_0480: Odyssey Thera (OT) 8-hour Protein-Complementation Assay for Peroxisome Proliferator-activated Receptor Gamma / SRC-1 Co-activator (AID 2283387; active = hit-call score of the fitted dose curve at least 0.9, where 1 is the maximum;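 also: nuclear to cytoplasmic split Venus YFP fluorescence ratio reporting PPARg SRC-1 interaction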)
Outline: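 Split-YFP (IFP1/IFP2) PPARg/SRC-1 reporter, HEK293T, 37 °C, 5% CO2; 8 h compound; formaldehyde fix + Draq5; high-content imaging, N/C ratio, ≥350 cells/image, positive direction vs DMSO.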

[2] = target: Peroxisome proliferator-activated receptor gamma (Homo sapiens) (UniProt P37231); test: OT_PPARg_PPARgSRC1_1440: Odyssey Thera (OT) 24-hour Protein-Complementation Assay for Peroxisome Proliferator-activated Receptor Gamma/ SRC-1 Co-activator (AID 2283388; active = hit-call score of the fitted dose curve at least 0.9, where 1 is the maximum;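 also: nuclear to cytoplasmic ratio of reconstituted Venus YFP fluorescence in fixed imaged cells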)
Outline: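 Protein-fragment complementation between PPARg and coactivator SRC-1 was measured by fluorescence imaging in transiently transfected HEK293T cells after 24 h treatment. Signal was quantified as N/C ratio in the 488 nm channel, with DMSO as negative control.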

[3] = CEETOX_H295R_11DCORT: CeeTox H295R High-throughput Steroidogenesis Assay for 11-Deoxycortisol (11DCORT) (AID 2283432); conditions: actives raise or lower the signal
Outline: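 Steroidogenesis in human H295R cells: 48 h chemical exposure after forskolin priming, 11-deoxycortisol measured by LC-MS/MS.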

[4] = CEETOX_H295R_OHPREG: CeeTox H295R High-throughput Steroidogenesis Assay for OH-Pregnenolone (OHPREG) (AID 2283434); conditions: actives raise or lower the signal
Outline: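 Hormone levels in spent medium were measured by tandem mass spectrometry following liquid-liquid extraction. Cells (H295R) had been forskolin-stimulated (10 uM, 48 h) before a 48 h chemical exposure at 0.1% DMSO, with activity fitted in both directions against DMSO.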

[5] = CEETOX_H295R_OHPROG: CeeTox H295R High-throughput Steroidogenesis Assay for OH-Progesterone (OHPROG) (AID 2283435); conditions: actives raise or lower the signal;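 as to AC50: 17alpha-hydroxyprogesterone secreted into medium measured by HPLC-MS/MS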
Outline: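 Secreted 17alpha-hydroxyprogesterone is read by tandem MS from media of forskolin-primed H295R cells dosed with chemical for 48 h. Activity is fitted in both directions against DMSO baseline; cytotoxic concentrations are re-tested diluted.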

[6] = CEETOX_H295R_ANDR: CeeTox H295R High-throughput Steroidogenesis Assay for Androstenedione (ANDR) (AID 2283436); conditions: actives raise or lower the signal;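 also: human H295R adrenal cells exposed for 48 h with androstenedione measured in medium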
Outline: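 Read-out is androstenedione secreted into medium, measured by tandem mass spectrometry after liquid-liquid extraction. Cells were H295R, dosed for 48 h per modified OECD 456; activity fitted in both directions relative to DMSO.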

[7] = CEETOX_H295R_CORTIC: CeeTox H295R High-throughput Steroidogenesis Assay for Corticosterone (CORTIC) (AID 2283437); conditions: actives raise or lower the signal;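 also: corticosterone secreted into medium quantified by mass spectrometry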
Outline: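 Corticosterone secreted into medium is measured by reverse-phase HPLC with tandem MS following liquid-liquid extraction. Cells are forskolin-stimulated (10 uM, 48 h) before 48 h test exposure; activity fitted in both directions against DMSO.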

[8] = CEETOX_H295R_CORTISOL: CeeTox H295R High-throughput Steroidogenesis Assay for Cortisol (AID 2283438); conditions: actives raise or lower the signal;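 also: cortisol secreted into medium quantified by LC-MS/MS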
Outline: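 Human adrenocortical H295R cells (passage ≤10) received test chemicals for 48 h after forskolin priming. Secreted cortisol was measured by LC-MS/MS.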

[9] = CEETOX_H295R_DOC: CeeTox H295R High-throughput Steroidogenesis Assay for DOC (AID 2283439); conditions: actives raise or lower the signal
Outline: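 Secreted DOC was quantified from H295R media by HPLC-MS/MS after 48 h chemical exposure following 48 h forskolin (10 uM) prestimulation. Values were fitted in both directions relative to DMSO, the negative control and baseline.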

[10] = CEETOX_H295R_ESTRADIOL: CeeTox H295R High-throughput Steroidogenesis Assay for Estradiol (AID 2283440); conditions: actives raise or lower the signal;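 also: estradiol secreted into medium quantified by LC-MS/MS after dansyl derivatisation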
Outline: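 Estradiol secreted into the medium was measured by tandem mass spectrometry after liquid-liquid extraction and dansylation. Human H295R cells had been forskolin-primed (10 uM, 48 h) before a 48 h chemical exposure with 0.1% DMSO.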

[11] = CEETOX_H295R_ESTRONE: CeeTox H295R High-throughput Steroidogenesis Assay for Estrone (AID 2283441); conditions: actives raise or lower the signal;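 also: estrone secreted into medium measured by LC-MS/MS after dansyl derivatization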
Outline: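 H295R cells; 48 h forskolin (10 uM) prestimulation; 48 h compound exposure, 0.1% DMSO final. Medium estrone: MTBE extraction, dansyl derivatization, HPLC-MS/MS. Bidirectional fit vs DMSO.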

[12] = CEETOX_H295R_PROG: CeeTox H295R High-throughput Steroidogenesis Assay for Progesterone (PROG) (AID 2283442); conditions: actives raise or lower the signal;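 as to AC50: human H295R adrenal cells primed with 10 µM forskolin before dosing; progesterone secreted into medium by H295R cells measured by HPLC-MS/MS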
Outline: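 Steps: seed H295R cells and let them adhere overnight; prime 48 h with 10 uM forskolin; dose with compound in DMSO at 0.1% final for 48 h; extract medium steroids with MTBE; measure progesterone by LC-MS/MS. MTT viability was run in the same wells.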

[13] = read-out: Tumor necrosis factor receptor superfamily member 6 (Homo sapiens) (UniProt P25445); test: LTEA_HepaRG_FAS: Life Technologies and Expression Analysis (LTEA) Assay for Fas cell surface death receptor (FAS) using HepaRG (AID 2283447); conditions: mRNA level, 48 h; actives raise or lower the signal
Outline: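 FAS transcript level was measured by TaqMan qRT-PCR against three housekeeping genes after 48 h chemical exposure. Cells were HepaRG, 0.5% DMSO vehicle, with a top concentration of 100 uM and half-log dilutions over eight points, in duplicate.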

[14] = read-out: Fatty acid synthase (Homo sapiens) (UniProt P49327); test: LTEA_HepaRG_FASN: Life Technologies and Expression Analysis (LTEA) Assay for Fatty Acid Synthase (FASN) using HepaRG (AID 2283448); conditions: mRNA level, 48 h; actives raise or lower the signal;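 as to AC50: differentiated human HepaRG liver cells in serum-free induction medium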
Outline: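 Transcript-level assay: HepaRG liver cells are treated for 48 h across an eight-point range topping at 100 uM, and FASN mRNA, normalized to three housekeeping genes, is compared with DMSO controls in both directions.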

[15] = read-out: Cyclin D2 (CCND2), CCND2 (gene 894); test: LTEA_HepaRG_CCND2: Life Technologies and Expression Analysis (LTEA) Assay for Cyclin D2 (CCND2) using HepaRG (AID 2283449); conditions: mRNA level, 48 h; actives raise or lower the signal
Outline: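 Read-out is CCND2 mRNA level measured by qRT-PCR in human HepaRG liver cells and normalised to three housekeeping genes. Chemicals were applied for 48 h at up to 100 uM, with gain or loss fitted relative to 0.5% DMSO.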

[16] = read-out: Cyclin Dependent Kinase Inhibitor 1A (CDKN1A), CDKN1A (gene 1026); test: LTEA_HepaRG_CDKN1A: Life Technologies and Expression Analysis (LTEA) Assay for Cyclin Dependent Kinase Inhibitor 1A (CDKN1A) using HepaRG (AID 2283450); conditions: mRNA level, 48 h; actives raise or lower the signal
Outline: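 Read-out is CDKN1A mRNA by TaqMan qRT-PCR, normalized to three housekeeping genes and fitted in both directions against the DMSO baseline. Human HepaRG cells were treated 48 h with test chemicals up to 100 uM in half-log steps, 0.5% DMSO.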

[17] = read-out: Cyclin D1 (CCND1), CCND1 (gene 595); test: LTEA_HepaRG_CCND1: Life Technologies and Expression Analysis (LTEA) Assay for Cyclin D1 (CCND1) using HepaRG (AID 2283451); conditions: mRNA level, 48 h; actives raise or lower the signal;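 as to AC50: differentiated human HepaRG liver cells in serum-free induction medium; TaqMan qRT-PCR transcript level normalised to ACTB GAPDH and POLR2A housekeeping genes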
Outline: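 HepaRG plated 48 h, medium switched to serum-free induction medium, chemicals added in duplicate (top 100 uM, half-log steps, 0.5% DMSO) for 48 h, cells lysed, RNA measured by TaqMan qRT-PCR.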

[18] = read-out: catalase (CAT), CAT (gene 847); test: LTEA_HepaRG_CAT: Life Technologies and Expression Analysis (LTEA) Assay for catalase (CAT) using HepaRG (AID 2283452); conditions: mRNA level, 48 h; actives raise or lower the signal;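 as to AC50: TaqMan qRT-PCR signal normalized to ACTB GAPDH and POLR2A housekeeping genes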
Outline: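 Expression of CAT was quantified by TaqMan qRT-PCR with ACTB/GAPDH/POLR2A normalization after 48 h chemical exposure of HepaRG. Eight-point half-log series, top 100 uM, in 0.5% DMSO; gain or loss fitted against vehicle.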

[19] = target: Retinoic acid receptor RXR-alpha (Homo sapiens) (UniProt P19793); test: OT_NURR1_NURR1RXRa_1440: Odyssey Thera (OT) 24-hour HEK293T Protein Complementation Assay for Nurr1/retinoid X receptor (RXR) (AID 2283386; active = hit-call score of the fitted dose curve at least 0.9, where 1 is the maximum)
Outline: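 Measured as fluorescence from a reconstituted split reporter, this 24 h HEK293T complementation assay scores compound-induced gain of Nurr1/RXRα association relative to DMSO.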

Measured: AC50

Chain of Peroxisome proliferator-activated receptor gamma (Homo sapiens) (P37231 whole entry, looked up, the tested form may be a part): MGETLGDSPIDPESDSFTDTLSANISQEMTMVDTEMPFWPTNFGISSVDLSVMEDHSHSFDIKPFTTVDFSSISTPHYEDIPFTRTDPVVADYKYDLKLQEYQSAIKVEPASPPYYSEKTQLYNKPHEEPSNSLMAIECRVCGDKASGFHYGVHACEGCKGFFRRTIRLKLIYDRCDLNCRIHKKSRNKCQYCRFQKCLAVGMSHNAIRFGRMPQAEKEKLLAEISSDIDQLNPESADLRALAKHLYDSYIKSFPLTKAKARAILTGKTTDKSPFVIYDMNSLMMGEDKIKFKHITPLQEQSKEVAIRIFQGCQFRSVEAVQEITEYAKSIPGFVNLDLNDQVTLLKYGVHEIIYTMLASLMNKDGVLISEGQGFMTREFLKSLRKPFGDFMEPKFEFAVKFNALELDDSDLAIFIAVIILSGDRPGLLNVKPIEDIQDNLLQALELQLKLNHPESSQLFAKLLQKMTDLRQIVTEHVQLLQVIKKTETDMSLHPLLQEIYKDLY
Chain of Fatty acid synthase (Homo sapiens) (P49327 whole entry, looked up): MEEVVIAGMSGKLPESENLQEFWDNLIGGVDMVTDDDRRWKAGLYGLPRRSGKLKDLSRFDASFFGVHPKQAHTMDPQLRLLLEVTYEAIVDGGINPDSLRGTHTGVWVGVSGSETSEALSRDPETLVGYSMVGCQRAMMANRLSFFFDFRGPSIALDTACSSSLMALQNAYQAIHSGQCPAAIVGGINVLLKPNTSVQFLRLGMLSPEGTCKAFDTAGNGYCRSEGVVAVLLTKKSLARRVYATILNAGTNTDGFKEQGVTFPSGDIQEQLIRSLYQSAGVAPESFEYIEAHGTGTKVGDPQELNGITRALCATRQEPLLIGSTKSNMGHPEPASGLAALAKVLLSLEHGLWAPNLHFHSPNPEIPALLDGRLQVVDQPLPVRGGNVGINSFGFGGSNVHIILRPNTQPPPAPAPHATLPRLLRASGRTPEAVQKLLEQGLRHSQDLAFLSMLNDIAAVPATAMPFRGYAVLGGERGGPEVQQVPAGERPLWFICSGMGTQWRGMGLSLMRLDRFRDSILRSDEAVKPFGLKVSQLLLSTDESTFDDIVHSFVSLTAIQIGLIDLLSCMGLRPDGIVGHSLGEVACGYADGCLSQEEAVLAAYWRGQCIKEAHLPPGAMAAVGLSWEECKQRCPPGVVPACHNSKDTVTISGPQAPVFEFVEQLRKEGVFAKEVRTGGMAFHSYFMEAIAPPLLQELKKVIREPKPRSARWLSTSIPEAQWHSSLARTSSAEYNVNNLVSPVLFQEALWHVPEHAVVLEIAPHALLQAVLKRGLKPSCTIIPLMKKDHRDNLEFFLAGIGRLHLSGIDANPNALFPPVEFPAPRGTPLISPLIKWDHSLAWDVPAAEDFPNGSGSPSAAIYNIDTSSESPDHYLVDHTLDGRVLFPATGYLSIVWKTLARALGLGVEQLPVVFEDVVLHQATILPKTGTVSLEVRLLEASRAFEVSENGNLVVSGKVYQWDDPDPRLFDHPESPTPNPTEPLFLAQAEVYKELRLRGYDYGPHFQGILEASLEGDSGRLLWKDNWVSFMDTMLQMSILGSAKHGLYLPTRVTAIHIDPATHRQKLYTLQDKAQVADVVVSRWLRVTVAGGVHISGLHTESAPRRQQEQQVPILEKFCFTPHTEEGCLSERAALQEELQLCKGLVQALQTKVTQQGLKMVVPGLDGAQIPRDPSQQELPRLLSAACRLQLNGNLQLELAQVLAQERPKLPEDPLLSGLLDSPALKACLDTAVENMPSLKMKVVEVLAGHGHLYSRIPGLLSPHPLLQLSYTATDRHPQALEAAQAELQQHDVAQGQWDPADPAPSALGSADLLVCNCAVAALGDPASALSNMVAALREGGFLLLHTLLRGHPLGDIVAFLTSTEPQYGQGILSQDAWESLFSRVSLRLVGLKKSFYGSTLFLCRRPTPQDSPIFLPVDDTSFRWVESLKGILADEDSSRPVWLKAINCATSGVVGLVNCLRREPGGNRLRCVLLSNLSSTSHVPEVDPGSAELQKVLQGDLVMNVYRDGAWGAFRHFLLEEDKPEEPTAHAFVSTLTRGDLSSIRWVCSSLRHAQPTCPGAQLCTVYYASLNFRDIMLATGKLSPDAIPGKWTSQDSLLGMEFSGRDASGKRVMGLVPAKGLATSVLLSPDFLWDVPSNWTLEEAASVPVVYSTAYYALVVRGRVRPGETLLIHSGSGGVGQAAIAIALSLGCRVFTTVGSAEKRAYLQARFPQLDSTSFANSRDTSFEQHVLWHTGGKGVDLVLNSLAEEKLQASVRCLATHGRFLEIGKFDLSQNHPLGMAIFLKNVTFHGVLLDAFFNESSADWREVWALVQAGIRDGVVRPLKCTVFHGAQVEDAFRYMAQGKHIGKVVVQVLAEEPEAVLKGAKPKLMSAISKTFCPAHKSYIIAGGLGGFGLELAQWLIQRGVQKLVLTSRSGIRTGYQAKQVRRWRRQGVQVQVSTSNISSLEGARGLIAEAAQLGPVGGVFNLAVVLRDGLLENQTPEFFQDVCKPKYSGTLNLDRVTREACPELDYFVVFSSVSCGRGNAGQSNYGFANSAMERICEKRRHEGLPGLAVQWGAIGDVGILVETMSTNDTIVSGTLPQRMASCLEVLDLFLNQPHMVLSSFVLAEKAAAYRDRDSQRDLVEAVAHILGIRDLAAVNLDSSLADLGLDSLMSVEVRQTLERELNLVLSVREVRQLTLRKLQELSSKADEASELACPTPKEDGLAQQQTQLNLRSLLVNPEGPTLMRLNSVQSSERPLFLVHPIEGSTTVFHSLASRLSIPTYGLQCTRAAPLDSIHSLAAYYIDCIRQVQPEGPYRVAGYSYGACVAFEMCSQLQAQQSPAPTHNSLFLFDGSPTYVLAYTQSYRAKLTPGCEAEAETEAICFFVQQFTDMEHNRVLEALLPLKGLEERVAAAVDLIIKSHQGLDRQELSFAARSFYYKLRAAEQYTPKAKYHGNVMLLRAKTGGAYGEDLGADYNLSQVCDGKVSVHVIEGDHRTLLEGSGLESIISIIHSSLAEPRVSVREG
Chain of Retinoic acid receptor RXR-alpha (Homo sapiens) (P19793 whole entry, looked up): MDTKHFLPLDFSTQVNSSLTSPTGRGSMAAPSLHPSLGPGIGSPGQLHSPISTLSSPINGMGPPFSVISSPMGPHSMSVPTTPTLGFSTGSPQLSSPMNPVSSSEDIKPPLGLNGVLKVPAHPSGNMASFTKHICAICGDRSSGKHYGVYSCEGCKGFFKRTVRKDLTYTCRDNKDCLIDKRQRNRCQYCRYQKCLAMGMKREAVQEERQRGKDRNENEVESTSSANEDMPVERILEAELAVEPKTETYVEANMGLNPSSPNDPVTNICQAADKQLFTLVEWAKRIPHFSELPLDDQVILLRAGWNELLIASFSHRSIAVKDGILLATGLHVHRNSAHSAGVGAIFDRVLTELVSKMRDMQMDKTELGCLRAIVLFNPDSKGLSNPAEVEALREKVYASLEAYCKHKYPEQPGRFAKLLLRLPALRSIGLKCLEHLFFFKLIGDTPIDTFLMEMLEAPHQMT

N#CC(CCc1ccc(Cl)cc1)(Cn1cncn1)c1ccccc1 (stereo not drawn)
inactive: [1] | [2] | [3] | [4] | [6] | [7] | [9] | [10] | [11] | [15]
active: [5] 0.36 µM | [8] 0.386 µM | [12] 0.627 µM | [13] 76.1 µM | [14] 91.1 µM | [16] 60.9 µM | [17] 71.5 µM | [18] 54.5 µM

CCCCNC(=O)n1c(NC(=O)OC)nc2ccccc21
inactive: [1] | [2] | [3] | [4] | [5] | [6] | [7] | [8] | [9] | [10] | [11] | [12] | [13] | [14] | [15] | [16] | [17] | [18]

CC1COC(Cn2cncn2)(c2ccc(Oc3ccc(Cl)cc3)cc2Cl)O1 (stereo not drawn)
active: [5] 0.5 µM | [8] 0.372 µM | [9] 0.334 µM | [13] 17.9 µM | [14] 29.7 µM | [16] 12.7 µM | [17] 83.9 µM | [18] 17.4 µM
inactive: [1] | [2] | [3] | [4] | [7] | [10] | [11] | [12] | [15]

N#Cc1cc(Br)c(O)c(Br)c1
inactive: [1] | [2] | [13] | [15]
active: [14] 8.13 µM | [16] 10.1 µM | [17] 10.4 µM | [18] 9.54 µM

O=C(Nc1ccccc1)Nc1ccnc(Cl)c1
active: [16] 50 µM | [17] 40.9 µM | [18] 65.3 µM
inactive: [1] | [2] | [13] | [14] | [15]

CCCCOC(=O)c1ccccc1C(=O)OCCCC
inactive: [19] | [1] | [2] | [13] | [14] | [15] | [16] | [17] | [18]
